# Source: PubChem BioAssay (EPA / NIEHS)
# Where “and” joins values, the source holds several entries; their conditions need not be identical. Equal entries are not always repeated. Results filed as inconclusive are left out. Calls of active or inactive are those of the source. How the source made its calls: active means hit-call score of the fitted dose curve at least 0.9, where 1 is the maximum; inconclusive means response in the unintended direction; inactive means score below 0.9.
# Tests used:
# [1] = target: rat CYP2D2, Cyp2d26 (gene 25053) (UniProt P10634); assay: NVS_ADME_rCYP2D2: NovaScreen (NVS) CYP450-related Enzyme Activity (ADME) Assay for rat CYP2D2 (AID 2283124)
# Method in brief: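 Recombinant rat CYP2D2 in a cell-free fluorogenic activity assay, fluorescence read 0.75 h after dosing. Primary screen in duplicate at 10 uM; actives re-run singly in concentration-response to 20 uM, relative to acetonitrile.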
# [2] = target: human Acetylcholinesterase (AChE), ACHE (gene 43) (UniProt P22303); assay: NVS_ENZ_hAChE: NovaScreen (NVS) Enzymatic Assay for human Acetylcholinesterase (AChE) (AID 2283129)
# Method in brief: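 Cell-free colorimetric enzyme-activity assay; compounds read 0.33 hour after dosing, loss of signal vs DMSO baseline. Primary screen in duplicate at 25 uM single concentration, with active compounds retested in concentration series.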
# rat CYP3A1, gene 25642 = assay: NVS_ADME_rCYP3A1: NovaScreen (NVS) CYP450-related Enzyme Activity (ADME) Assay for rat CYP3A1 (AID 2283126)
# Method in brief: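 Cell-free recombinant CYP assay with fluorescent substrate, read 0.5 h after dosing. Screened at 10 uM in duplicate, hits at up to 20 uM in concentration-response; loss of signal versus acetonitrile baseline.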
# [3] = target: human Beta-secretase (BACE), BACE1 (gene 23621) (UniProt P56817); assay: NVS_ENZ_hBACE: NovaScreen (NVS) Enzymatic Assay for human Beta-secretase (BACE) (AID 2283140);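 further: hits are inhibitors that reduce fluorescent substrate signal versus DMSO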
# Method in brief: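 Cell-free fluorescence-intensity assay of recombinant BACE1 expressed in SF9 cells, read 1 hour after dosing. Loss of signal indicates reduced protease activity, fitted relative to DMSO negative control. Primary screen at 25 uM in duplicate; actives followed in concentration series.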
# [4] = target: human Caspase 2 (CASP2), CASP2 (gene 835) (UniProt P42575); assay: NVS_ENZ_hCASP2: NovaScreen (NVS) Enzymatic Assay for human Caspase 2 (CASP2) (AID 2283135)
# Method in brief: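 E. coli-expressed enzyme in a cell-free protease assay, fluorescence read 1 h after dosing. Compounds at 25 uM in duplicate, with concentration-response up to 50 uM for hits; loss of signal against DMSO baseline.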
# Caspase-1 (Homo sapiens) = Caspase-1 (Homo sapiens) (UniProt P29466); assay: NVS_ENZ_hCASP1: NovaScreen (NVS) Enzymatic Assay for human Caspase 1 (CASP1) (AID 2283132)
# Method in brief: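 Cell-free enzymatic assay with E. coli-expressed recombinant protein; fluorescence intensity read 1 hour after dosing. Single-concentration duplicate screen at 25 uM, then concentration-response up to 50 uM; activity fitted relative to DMSO, loss of signal meaning inhibition.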
# [5] = target: rat CYP2C12, Cyp2c12 (gene 25011) (UniProt P11510); assay: NVS_ADME_rCYP2C12: NovaScreen (NVS) CYP450-related Enzyme Activity (ADME) Assay for rat CYP2C12 (AID 2283119)
# Method in brief: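 Cell-free recombinant rat CYP2C12 activity read by fluorescence 0.5 h after dosing; loss of signal versus acetonitrile control. Primary screen in duplicate at 10 uM; actives then run in concentration-response format.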
# [6] = target: human Acid Phosphatase 1 (ACP1), ACP1 (gene 52) (UniProt P24666); assay: NVS_ENZ_hACP1: NovaScreen (NVS) Enzymatic Assay for human Acid Phosphatase 1 (ACP1) (AID 2283136)
# Method in brief: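 Recombinant enzyme expressed in Sf9 cells, tested cell-free; activity read by fluorescence with electrophoretic mobility shift separation of substrate and product, 1.5 h after dosing. Primary screen in duplicate at 25 uM, actives then run in concentration series; loss of signal versus DMSO.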
# [7] = target: human Caspase 5 (CASP5), CASP5 (gene 838) (UniProt P51878); assay: NVS_ENZ_hCASP5: NovaScreen (NVS) Enzymatic Assay for human Caspase 5 (CASP5) (AID 2283137)
# Method in brief: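 Recombinant E. coli-expressed human caspase 5 in a cell-free enzyme assay; fluorescence intensity read 2 hours after chemical dosing. Single-concentration duplicate screen at 25 uM, then concentration-response up to 50 uM for hits; DMSO negative control.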
# [8] = target: human AKT serine/threonine Kinase 1 (AKT1), AKT1 (gene 207) (UniProt P31749); assay: NVS_ENZ_hAKT1: NovaScreen (NVS) Enzymatic Assay for human AKT serine/threonine Kinase 1 (AKT1) (AID 2283138)
# Method in brief: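 Cell-free recombinant enzyme with substrate; activity read by fluorescence intensity after electrophoretic mobility shift separating substrate from product, 1 h after dosing. Single-concentration duplicates at 25 uM, then singleton concentration-response up to 50 uM; loss of signal versus DMSO.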
# [9] = target: human AMP-activated Protein Kinase, alpha 1 (AMPKa1), PRKAA1 (gene 5562) (UniProt Q13131); assay: NVS_ENZ_hAMPKa1: NovaScreen (NVS) Enzymatic Assay for human AMP-activated Protein Kinase, alpha 1 (AMPKa1) (AID 2283130)
# Method in brief: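 Recombinant human AMPKα1 activity was measured cell-free by fluorescent substrate conversion with electrophoretic mobility-shift separation, 1 h after dosing. Duplicate single-point screening was at 25 uM; actives (≥30% inhibition) were retested in concentration-response up to 50 uM.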
# Sequence of human Acetylcholinesterase (AChE), ACHE (gene 43) (P22303 whole entry, looked up): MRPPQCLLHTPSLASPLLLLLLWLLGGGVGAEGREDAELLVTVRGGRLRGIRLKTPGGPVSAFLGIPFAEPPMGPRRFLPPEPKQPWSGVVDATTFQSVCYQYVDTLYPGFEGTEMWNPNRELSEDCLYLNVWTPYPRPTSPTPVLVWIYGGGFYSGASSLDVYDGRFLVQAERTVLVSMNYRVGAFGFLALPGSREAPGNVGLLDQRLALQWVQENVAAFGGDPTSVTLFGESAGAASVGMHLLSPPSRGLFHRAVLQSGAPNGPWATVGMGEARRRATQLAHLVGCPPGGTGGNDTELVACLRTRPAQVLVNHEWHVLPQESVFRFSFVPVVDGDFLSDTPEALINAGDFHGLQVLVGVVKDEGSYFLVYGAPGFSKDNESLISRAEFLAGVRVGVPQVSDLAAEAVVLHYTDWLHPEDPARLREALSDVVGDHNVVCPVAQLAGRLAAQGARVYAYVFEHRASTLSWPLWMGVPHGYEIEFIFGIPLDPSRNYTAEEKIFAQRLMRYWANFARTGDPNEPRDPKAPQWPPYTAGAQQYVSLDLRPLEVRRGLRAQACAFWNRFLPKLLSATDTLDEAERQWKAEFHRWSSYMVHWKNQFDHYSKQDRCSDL
# Sequence of Caspase-1 (Homo sapiens) (P29466 whole entry, looked up): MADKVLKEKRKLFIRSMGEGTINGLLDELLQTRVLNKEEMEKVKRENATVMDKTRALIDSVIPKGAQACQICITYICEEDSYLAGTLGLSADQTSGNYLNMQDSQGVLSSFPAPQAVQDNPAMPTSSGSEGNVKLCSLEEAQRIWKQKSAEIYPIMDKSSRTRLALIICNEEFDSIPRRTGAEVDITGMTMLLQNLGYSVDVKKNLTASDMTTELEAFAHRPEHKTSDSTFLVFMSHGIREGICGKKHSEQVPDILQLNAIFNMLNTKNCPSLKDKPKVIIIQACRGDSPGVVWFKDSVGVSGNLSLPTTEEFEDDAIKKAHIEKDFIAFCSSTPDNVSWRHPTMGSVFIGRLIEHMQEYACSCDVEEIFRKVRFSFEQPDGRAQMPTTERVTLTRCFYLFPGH
# Sequence of human Beta-secretase (BACE), BACE1 (gene 23621) (P56817 whole entry, looked up): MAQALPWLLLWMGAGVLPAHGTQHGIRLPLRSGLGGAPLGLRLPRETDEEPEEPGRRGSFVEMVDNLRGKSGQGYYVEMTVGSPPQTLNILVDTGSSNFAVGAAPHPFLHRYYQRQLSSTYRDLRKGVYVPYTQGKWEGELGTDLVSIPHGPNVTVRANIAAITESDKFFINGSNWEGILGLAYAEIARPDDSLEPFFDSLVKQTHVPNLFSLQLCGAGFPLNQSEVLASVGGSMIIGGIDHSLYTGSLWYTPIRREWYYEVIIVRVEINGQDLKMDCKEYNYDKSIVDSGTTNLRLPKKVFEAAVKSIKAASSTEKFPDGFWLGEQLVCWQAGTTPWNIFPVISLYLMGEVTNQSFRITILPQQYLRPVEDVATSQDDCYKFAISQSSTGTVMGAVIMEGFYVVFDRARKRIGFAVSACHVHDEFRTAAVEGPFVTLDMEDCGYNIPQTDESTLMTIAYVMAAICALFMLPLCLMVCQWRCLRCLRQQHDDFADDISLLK
# Sequence of human Caspase 5 (CASP5), CASP5 (gene 838) (P51878 whole entry, looked up): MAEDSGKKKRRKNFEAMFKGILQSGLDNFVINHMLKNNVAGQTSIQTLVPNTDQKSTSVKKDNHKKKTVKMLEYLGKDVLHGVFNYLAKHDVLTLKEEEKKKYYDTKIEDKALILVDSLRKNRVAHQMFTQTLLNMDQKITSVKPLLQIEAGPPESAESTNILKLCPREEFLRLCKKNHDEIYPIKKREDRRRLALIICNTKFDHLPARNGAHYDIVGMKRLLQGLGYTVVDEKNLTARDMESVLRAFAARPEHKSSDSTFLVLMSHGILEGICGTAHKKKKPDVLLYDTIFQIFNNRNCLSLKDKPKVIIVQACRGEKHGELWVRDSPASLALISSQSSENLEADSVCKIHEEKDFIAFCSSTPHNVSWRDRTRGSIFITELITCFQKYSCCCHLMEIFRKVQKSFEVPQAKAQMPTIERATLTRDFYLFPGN
# Sequence of human Caspase 2 (CASP2), CASP2 (gene 835) (P42575 whole entry, looked up): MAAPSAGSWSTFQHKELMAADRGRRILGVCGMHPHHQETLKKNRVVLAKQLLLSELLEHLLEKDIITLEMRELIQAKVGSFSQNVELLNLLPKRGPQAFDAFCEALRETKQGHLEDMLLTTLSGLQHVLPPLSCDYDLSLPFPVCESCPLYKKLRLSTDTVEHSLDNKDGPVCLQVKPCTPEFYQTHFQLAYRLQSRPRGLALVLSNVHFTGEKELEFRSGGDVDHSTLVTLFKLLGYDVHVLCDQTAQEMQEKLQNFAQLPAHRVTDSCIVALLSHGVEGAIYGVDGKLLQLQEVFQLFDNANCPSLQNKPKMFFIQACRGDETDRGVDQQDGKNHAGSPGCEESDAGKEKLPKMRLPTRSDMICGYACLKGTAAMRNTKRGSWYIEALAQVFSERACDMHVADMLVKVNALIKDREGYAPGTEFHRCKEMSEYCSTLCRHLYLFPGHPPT
# Sequence of human Acid Phosphatase 1 (ACP1), ACP1 (gene 52) (P24666 whole entry, looked up): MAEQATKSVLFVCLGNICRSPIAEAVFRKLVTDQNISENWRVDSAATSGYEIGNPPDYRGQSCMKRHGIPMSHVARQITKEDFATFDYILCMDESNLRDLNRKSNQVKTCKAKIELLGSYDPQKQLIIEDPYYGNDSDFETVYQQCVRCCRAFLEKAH
# Sequence of human AMP-activated Protein Kinase, alpha 1 (AMPKa1), PRKAA1 (gene 5562) (Q13131 whole entry, looked up): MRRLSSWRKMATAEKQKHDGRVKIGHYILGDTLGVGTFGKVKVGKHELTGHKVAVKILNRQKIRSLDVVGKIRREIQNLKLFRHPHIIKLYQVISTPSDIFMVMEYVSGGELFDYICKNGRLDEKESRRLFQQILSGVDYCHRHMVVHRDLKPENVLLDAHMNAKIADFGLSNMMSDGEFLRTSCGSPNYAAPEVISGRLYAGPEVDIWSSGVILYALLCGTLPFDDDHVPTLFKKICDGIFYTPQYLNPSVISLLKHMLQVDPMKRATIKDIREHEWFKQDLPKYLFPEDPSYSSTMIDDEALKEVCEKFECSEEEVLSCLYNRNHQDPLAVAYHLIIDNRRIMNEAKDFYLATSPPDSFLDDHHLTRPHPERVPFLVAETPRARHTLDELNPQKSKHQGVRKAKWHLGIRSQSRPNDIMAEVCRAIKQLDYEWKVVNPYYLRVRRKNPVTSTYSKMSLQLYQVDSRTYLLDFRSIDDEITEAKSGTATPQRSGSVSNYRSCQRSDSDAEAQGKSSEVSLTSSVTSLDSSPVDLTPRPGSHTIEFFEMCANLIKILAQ
# Sequence of human AKT serine/threonine Kinase 1 (AKT1), AKT1 (gene 207) (P31749 whole entry, looked up): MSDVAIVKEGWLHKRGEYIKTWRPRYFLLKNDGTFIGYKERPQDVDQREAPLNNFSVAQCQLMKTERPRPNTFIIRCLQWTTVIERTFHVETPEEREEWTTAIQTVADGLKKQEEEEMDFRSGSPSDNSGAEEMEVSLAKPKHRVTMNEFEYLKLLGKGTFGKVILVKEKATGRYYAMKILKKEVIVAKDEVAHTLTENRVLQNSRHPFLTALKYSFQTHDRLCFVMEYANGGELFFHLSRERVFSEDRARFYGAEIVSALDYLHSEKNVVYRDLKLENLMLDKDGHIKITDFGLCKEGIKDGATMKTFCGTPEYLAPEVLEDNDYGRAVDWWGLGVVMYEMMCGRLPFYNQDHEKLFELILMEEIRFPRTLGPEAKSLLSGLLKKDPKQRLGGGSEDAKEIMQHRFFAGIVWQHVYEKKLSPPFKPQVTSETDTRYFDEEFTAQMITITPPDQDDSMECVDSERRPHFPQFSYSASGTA
# Sequence of rat CYP2D2, Cyp2d26 (gene 25053) (P10634 whole entry, looked up): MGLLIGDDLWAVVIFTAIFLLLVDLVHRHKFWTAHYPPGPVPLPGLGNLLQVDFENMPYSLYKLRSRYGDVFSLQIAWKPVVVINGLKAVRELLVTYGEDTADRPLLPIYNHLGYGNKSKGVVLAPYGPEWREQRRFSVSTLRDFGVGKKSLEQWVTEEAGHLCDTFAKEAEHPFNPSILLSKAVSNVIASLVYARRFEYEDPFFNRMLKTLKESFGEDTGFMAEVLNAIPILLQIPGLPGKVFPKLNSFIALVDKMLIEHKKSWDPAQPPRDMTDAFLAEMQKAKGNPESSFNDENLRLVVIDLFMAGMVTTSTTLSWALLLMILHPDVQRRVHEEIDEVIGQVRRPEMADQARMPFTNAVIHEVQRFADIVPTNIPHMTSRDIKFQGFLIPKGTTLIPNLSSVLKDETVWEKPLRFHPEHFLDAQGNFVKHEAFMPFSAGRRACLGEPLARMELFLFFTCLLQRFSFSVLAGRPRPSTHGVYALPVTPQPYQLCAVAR
# Sequence of rat CYP2C12, Cyp2c12 (gene 25011) (P11510 whole entry, looked up): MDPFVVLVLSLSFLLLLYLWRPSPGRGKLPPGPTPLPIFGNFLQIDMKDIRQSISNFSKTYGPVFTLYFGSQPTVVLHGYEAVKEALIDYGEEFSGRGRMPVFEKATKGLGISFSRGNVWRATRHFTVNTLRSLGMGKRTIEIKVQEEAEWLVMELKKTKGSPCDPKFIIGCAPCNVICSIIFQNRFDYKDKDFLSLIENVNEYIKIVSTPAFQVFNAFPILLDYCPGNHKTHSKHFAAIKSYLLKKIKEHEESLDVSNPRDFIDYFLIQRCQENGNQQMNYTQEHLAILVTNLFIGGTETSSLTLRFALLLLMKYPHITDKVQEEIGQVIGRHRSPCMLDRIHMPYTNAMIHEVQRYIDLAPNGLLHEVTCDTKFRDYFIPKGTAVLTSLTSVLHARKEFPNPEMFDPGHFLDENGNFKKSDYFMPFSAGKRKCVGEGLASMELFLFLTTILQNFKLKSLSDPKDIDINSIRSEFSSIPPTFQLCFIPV
structure (smiles),measurement,setting,value
CCCCOC(=O)[C@@H](C)Oc1ccc(Oc2ccc(C#N)cc2F)cc1,AC50,[1],12.1 µM (active)
CC(=NC#N)N(C)Cc1ccc(Cl)nc1,AC50,[2],22.4 µM (active)
COc1cccc(C(=O)NN(C(=O)c2cc(C)cc(C)c2)C(C)(C)C)c1C,AC50,"rat CYP3A1, gene 25642",0.331 µM (active)
CON=C(C(=O)OC)c1ccccc1CON=C(C)c1cccc(C(F)(F)F)c1,outcome,[3],inactive
O=c1ccc(=O)[nH][nH]1,outcome,[4],inactive
CCC(CC)Nc1c([N+](=O)[O-])cc(C)c(C)c1[N+](=O)[O-],outcome,[3],inactive
CSc1nc(NC(C)C)nc(NC(C)C)n1,AC50,"rat CYP3A1, gene 25642",5.92 µM (active)
same,outcome,Caspase-1 (Homo sapiens),inactive
S=C1NCCN1,outcome,[5],inactive
same,outcome,"rat CYP3A1, gene 25642",inactive
same,outcome,Caspase-1 (Homo sapiens),inactive
same,outcome,[4],inactive
same,outcome,[6],inactive
same,outcome,[7],inactive
same,outcome,[8],inactive
same,outcome,[3],inactive
CCOP(=S)(OCC)Oc1cc(C)nc(C(C)C)n1,AC50,"rat CYP3A1, gene 25642",6.82 µM (active)
CCOP(=O)(OCC)Oc1cc(C)nc(C(C)C)n1,outcome,"rat CYP3A1, gene 25642",inactive
CNC(=O)ON=C(SC)C(=O)N(C)C,AC50,[2],12 µM (active)
CN(C)[C@@H]1C(=O)C(C(N)=O)=C(O)[C@@]2(O)C(=O)C3=C(O)c4c(O)cccc4[C@@](C)(O)[C@H]3[C@H](O)[C@@H]12,AC50,[9],2.4 µM (active)
same,AC50,Caspase-1 (Homo sapiens),11.6 µM (active)
same,AC50,[4],10.8 µM (active)
same,AC50,[6],23.1 µM (active)
same,AC50,[7],5.15 µM (active) and 683 nM (active)
same,AC50,[3],12.6 µM (active) and 7.9 µM (active)
CCOP(=S)(OCC)OC(Cl)C(Cl)(Cl)Cl (stereo not drawn),AC50,[2],8.21 µM (active)
CC(C)[C@H](C(=O)O[C@H](C#N)c1cccc(Oc2ccccc2)c1)c1ccc(Cl)cc1,outcome,Caspase-1 (Homo sapiens),inactive
same,AC50,[3],1.19 µM (active)
